About 83,000 compounds went through this panel and 20% of them were active in at least one assay; those are over-represented in the sample as a whole.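 Percent growth is the endpoint: 0 to 100 indicates growth inhibition (40 means 60% inhibition), 0 means no net growth, and negative values indicate cell death.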 A number with no mark means an inactive call. The source made the active and inactive calls. Rule for the calls: active = growth percent below 10; inactive = the rest.

Among the test systems are SK-MEL-2 melanoma; EKVX NSCLC; SN12C renal; UO-31 renal; TK-10 renal; ACHN renal; CAKI-1 renal; A498 renal; CCRF-CEM leukemia; MOLT-4 leukemia; SR leukemia; RPMI-8226 leukemia; OVCAR-8 ovarian; OVCAR-5 ovarian; OVCAR-4 ovarian; SK-OV-3 ovarian; IGROV1 ovarian; HS 578T breast; NCI/ADR-RES ovarian; OVCAR-3 ovarian.
Common to all, as to assay: NCI-60 one-dose screen, 48 h (100 = growth as untreated, 0 = no growth, -100 = all killed)
What all share (conditions): 10 µM unless noted

On to `NC1=Nc2cc(OCCCCN3Cc4ccccc4C3)c(OCC3CC3)cc2C12CCCC2`, for which the growth with SK-MEL-2 melanoma was 12.5%; in the test on EKVX NSCLC, 64.7%; in the test on SN12C renal, 66.5%; in the test with UO-31 renal, 43.2%; with TK-10 renal, 87.1%; with ACHN renal it was 65.7%. For the same molecule, the growth was 1.68% (active) in the test on CAKI-1 renal; -0.354% (active) in the test on A498 renal; 37.7% in the test with CCRF-CEM leukemia; 29.9% with MOLT-4 leukemia; 11.3% with SR leukemia; 5.52% (active) with RPMI-8226 leukemia. The growth with OVCAR-8 ovarian was 45.1%; in the test on OVCAR-5 ovarian, 65.3%; in the test with OVCAR-4 ovarian it was 39.6%; with SK-OV-3 ovarian it was 93.4%; in the test on IGROV1 ovarian it was 50%; with HS 578T breast, 53.3%. For the same molecule, in the test with NCI/ADR-RES ovarian, the growth was 73.2%.
With `CCN1C(=O)N(CC)C2C1NN=c1s/c(=C\c3ccc[nH]3)c(=O)n12` (centres undefined), the growth in the test on SK-MEL-2 melanoma is 23.4%; in the test with EKVX NSCLC, 47.4%; in the test on SN12C renal, 39.2%; with UO-31 renal, 39.2%; in the test with TK-10 renal, 61.6%; in the test on ACHN renal, 42.3%. Also, the growth is 27.5% in the test with CAKI-1 renal; -4.45% (active) with A498 renal; 4.06% (active) with CCRF-CEM leukemia; 20.4% with MOLT-4 leukemia; 16.3% in the test on SR leukemia; 15.5% with RPMI-8226 leukemia. Besides, the growth with OVCAR-8 ovarian is 11.2%; in the test on OVCAR-5 ovarian, 22.2%; in the test on SK-OV-3 ovarian it was 27.1%; with IGROV1 ovarian it was 28.8%; with OVCAR-3 ovarian, -25.3% (active); with HS 578T breast, 7.95% (active). Also, the growth in the test with NCI/ADR-RES ovarian is 8.11% (active).
Regarding `CCOC(=O)C(Cc1ccc(OC)cc1)C(=O)OCC`, the growth in the test on SK-MEL-2 melanoma was 43.4%; in the test with EKVX NSCLC, 69.3%; with SN12C renal it was 40%; in the test on UO-31 renal it was 46.7%; in the test with TK-10 renal, 46.6%; in the test with ACHN renal, 44.7%. The growth in the test on CAKI-1 renal is -14.2% (active); in the test on A498 renal it was 54.5%; with CCRF-CEM leukemia it was 14.3%; in the test with MOLT-4 leukemia, 37.7%; with SR leukemia it was 11.6%; in the test on RPMI-8226 leukemia, 0.799% (active). The growth is 26.4% with OVCAR-8 ovarian; 72% with OVCAR-5 ovarian; 56.4% with OVCAR-4 ovarian; 50% with SK-OV-3 ovarian; 28.1% with IGROV1 ovarian; 6.32% (active) in the test with HS 578T breast. For the same molecule, the growth in the test on NCI/ADR-RES ovarian was 17.9%.
Regarding `CCOC(=O)c1ccccc1-c1c2ccc(=[N+](C)C)cc-2oc2cc(N(C)C)ccc12`, the growth in the test on SK-MEL-2 melanoma is 4.77% (active); in the test with EKVX NSCLC, 34.5%; in the test on SN12C renal, 7.33% (active); with UO-31 renal, 52.1%; with TK-10 renal it was 32%; with ACHN renal, 6.36% (active). In addition, the growth in the test on CAKI-1 renal was -26.9% (active); with A498 renal, 0.621% (active); with CCRF-CEM leukemia, 30.3%; in the test with MOLT-4 leukemia, 31.5%; with SR leukemia, 21.9%; in the test on RPMI-8226 leukemia, 13.8%. Also, the growth with OVCAR-8 ovarian was 2.69% (active); with OVCAR-5 ovarian, 4.53% (active); in the test on OVCAR-4 ovarian it was 17.9%; in the test on SK-OV-3 ovarian, -2.61% (active); with IGROV1 ovarian, 18.4%; with OVCAR-3 ovarian, 11.1%. The growth in the test with HS 578T breast was 26.1%; in the test with NCI/ADR-RES ovarian it was 102%.
Turning to `CCN(CC)c1ccc(CNc2cc(C)nc3ccccc23)cc1`, the growth in the test with SK-MEL-2 melanoma is 84.2%; in the test with EKVX NSCLC, 42.6%; in the test on SN12C renal, 75.4%; in the test with UO-31 renal it was 40%; in the test on TK-10 renal, 67%; with ACHN renal, 64.6%. In addition, the growth with CAKI-1 renal is 53.2%; in the test with A498 renal it was 52.5%; in the test on CCRF-CEM leukemia it was 70%; in the test with MOLT-4 leukemia, 86.4%; in the test on SR leukemia, 50.5%; in the test on RPMI-8226 leukemia, 41.7%. Besides, the growth is 63.2% in the test on OVCAR-8 ovarian; 73.2% in the test with OVCAR-5 ovarian; 52% in the test with OVCAR-4 ovarian; 78.3% in the test on SK-OV-3 ovarian; 74.8% in the test on IGROV1 ovarian; 85.6% with HS 578T breast. Further, the growth in the test with NCI/ADR-RES ovarian was 47.7%.
Regarding `C=CCN1C(=O)c2cccc3c(N4CCOCC4)ccc(c23)C1=O`, the growth in the test with SK-MEL-2 melanoma is -28.1% (active); in the test with EKVX NSCLC, -7.17% (active); in the test with SN12C renal, 17%; with UO-31 renal it was -3.07% (active); with TK-10 renal, -12.9% (active); in the test with ACHN renal it was 18.6%. Besides, the growth is -39.5% (active) with CAKI-1 renal; -57% (active) in the test with A498 renal; -7.18% (active) in the test with CCRF-CEM leukemia; -21.2% (active) in the test with MOLT-4 leukemia; -9.38% (active) in the test with SR leukemia; -25.8% (active) in the test with RPMI-8226 leukemia. Moreover, the growth in the test on OVCAR-8 ovarian was 20.7%; in the test on OVCAR-5 ovarian, 21.4%; in the test on OVCAR-4 ovarian it was 14.4%; with SK-OV-3 ovarian it was 13.9%; in the test with IGROV1 ovarian, -14.5% (active); with OVCAR-3 ovarian, -66.4% (active). Moreover, the values for the growth with HS 578T breast and in the test with NCI/ADR-RES ovarian were 4.58% (active) and 6.06% (active), respectively.
Regarding `Cc1ccc(CNc2ccc3nc(CCC(C)C)[nH]c3c2)cc1`, the growth in the test on SK-MEL-2 melanoma is 107%; in the test with EKVX NSCLC it was 96%; with SN12C renal, 85.9%; with UO-31 renal, 68.6%; with TK-10 renal, 113%; with ACHN renal, 99.3%. The growth is 89.1% in the test on CAKI-1 renal; 97.1% with A498 renal; 93.7% in the test on CCRF-CEM leukemia; 81.4% in the test with MOLT-4 leukemia; 85.9% in the test with SR leukemia; 87.4% in the test on RPMI-8226 leukemia. Besides, the growth in the test on OVCAR-8 ovarian is 89.9%; in the test on OVCAR-5 ovarian it was 101%; in the test with SK-OV-3 ovarian, 100%; in the test with IGROV1 ovarian it was 77.4%; in the test on OVCAR-3 ovarian, 88.9%; in the test with HS 578T breast, 96.3%. Moreover, the growth in the test with NCI/ADR-RES ovarian is 89.6%.
`CCN1C2CCC1/C(=C\c1ccc(F)cc1)C(=O)/C2=C/c1ccc(F)cc1`: the growth in the test with SK-MEL-2 melanoma was 58.9%; in the test on EKVX NSCLC, 57.2%; in the test on SN12C renal, 44.5%; in the test on UO-31 renal, 53.6%; with TK-10 renal, 74.2%; with ACHN renal, 48.6%. Besides, the growth in the test on CAKI-1 renal was 66.4%; in the test with A498 renal, 58.7%; with CCRF-CEM leukemia it was 18.2%; in the test on MOLT-4 leukemia, 13.9%; with SR leukemia, 24.5%; in the test with RPMI-8226 leukemia it was 18.5%. Moreover, the growth was 12.5% with OVCAR-8 ovarian; 73.4% in the test with OVCAR-5 ovarian; 47.3% with OVCAR-4 ovarian; 62% in the test with SK-OV-3 ovarian; 45.7% in the test on IGROV1 ovarian; 66.3% in the test on HS 578T breast. Also, the growth in the test with NCI/ADR-RES ovarian was 17.4%.

For the origin of these results see PubChem BioAssay (NCI).
